# From the supplement of paper PMC10127200
# Where a name gives a salt, the structure may show the parent alone.
# System: HEPG2
# Assay: Euclidean distance of Cell Painting phenotypic profile (signed KS, 77 features) to DMSO centroid (dimensionless distance); 5 or 10 uM (library dependent); higher = stronger phenotypic change vs DMSO (phenoactivity)
# Conditions: 48 h
# Summary of the method: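 Harmony extracted 77 features from 20X confocal images (9 fields/well) of stained cells, scoring each as a signed Kolmogorov-Smirnov statistic against same-plate vehicle wells. The cells, five cancer lines and a healthy fibroblast line, had received library compounds for 48 h at 10 or 5 uM depending on library, with 0.1% DMSO final. Phenoactivity is the Euclidean distance from each plate-position-corrected, correlation-weighted, top-dose replicate-averaged profile to the median vehicle profile.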
row,Compound,Euclidean distance
1,CCCc1nn(C)c2c(=O)[nH]c(-c3cc(S(=O)(=O)N4CCN(C)CC4)ccc3OCC)nc12 [Sildenafil Mesylate],0.692
2,Cc1cnc(Nc2ccc(N3CCN(C)CC3)cc2)nc1Nc1cccc(S(=O)(=O)NC(C)(C)C)c1,2.58
3,Cc1cc2ncc(C(=O)NCC(C)(C)NCC(=O)N3CCC[C@H]3C#N)cn2n1 [Anagliptin],0.393
4,O=C(OCc1ccccc1)c1ccccc1 [Benzyl benzoate],0.831
5,CO[C@H]1C[C@@H]2CC[C@@H](C)[C@@](O)(O2)C(=O)C(=O)N2CCCC[C@H]2C(=O)O[C@H]([C@H](C)C[C@@H]2CC[C@@H](OC(=O)C(C)(CO)CO)[C@H](OC)C2)CC(=O)[C@H](C)/C=C(\C)[C@@H](O)[C@@H](OC)C(=O)[C@H](C)C[C@H](C)/C=C/C=C/C=C/1C,1.69
6,CCS(=O)(=O)c1cccc(-c2cc(C(=O)NC3CCN(C)CC3)c(C)c3[nH]c4ncc(C)cc4c23)c1,2.3
7,NC(=O)c1ccccc1O [Salicylamide],0.71
8,CC(C(=O)O)c1ccc(C(=O)c2cccs2)cc1 (stereo not given) [Suprofen],2.04
9,CCCCCCCCCC(=O)N[C@H]1[C@H](Oc2c3cc4cc2Oc2ccc(cc2Cl)[C@@H](O[C@@H]2O[C@H](CO)[C@@H](O)[C@H](O)[C@H]2NC(C)=O)[C@@H]2NC(=O)[C@H](NC(=O)[C@@H]4NC(=O)[C@H]4NC(=O)[C@@H](Cc5ccc(c(Cl)c5)O3)NC(=O)[C@H](N)c3ccc(O)c(c3)Oc3cc(O)cc4c3)c3ccc(O)c(c3)-c3c(OC4O[C@H](CO)[C@@H](O)[C@H](O)[C@@H]4O)cc(O)cc3[C@@H](C(=O)O)NC2=O)O[C@H](CO)[C@@H](O)[C@@H]1O (stereo not given in full) [Teicoplanin],1.39
10,Cc1cccc(C)c1NC(=O)C1CCCCN1C (stereo not given) [Mepivacaine HCl],0.483
11,Cc1nc2cccc(N)c2c(=O)n1C1CCC(=O)NC1=O (stereo not given) [Avadomide(CC-122)],0.382
12,CC[C@]1(O)C[C@@H]2CN(CCc3c([nH]c4ccccc34)[C@@](C(=O)OC)(c3cc4c(cc3OC)N(C)[C@H]3[C@@](O)(C(=O)OC)[C@H](OC(C)=O)[C@]5(CC)C=CCN6CC[C@]43[C@@H]65)C2)C1 [Vinblastine sulfate],3.33
13,CC1(COc2ccc3c(c2)ncn3-c2ccc3cccc(N4CCC(N)CC4)c3n2)COC1,3.6
14,CCCCNc1ncc(-c2ccc(CN3CCOCC3)cn2)c(NC2CCC(O)CC2)n1 (stereo not given),0.659
15,CC(C[N+](C)(C)C)OC(N)=O (stereo not given) [Bethanechol chloride],1.03
16,CN1CCC(=C2c3ccccc3C=Cc3ccccc32)CC1 [Cyproheptadine hydrochloride],2.26
17,O=C(NCc1ccccc1)c1csc(Nc2ccncn2)n1 [Thiazovivin],1.84
18,CCC[C@@H]1C[C@@H](C(=O)N[C@@H]([C@H]2O[C@H](SC)[C@H](O)[C@@H](O)[C@H]2O)[C@H](C)Cl)N(C)C1 [Clindamycin HCl],0.82
19,Cc1ccsc1/C=C/C1=NCCCN1C [Morantel tartrate],0.557
20,CN(C)c1nc(N(C)C)nc(N(C)C)n1 [Altretamine],0.597

row,Compound,Euclidean distance
1,c1cnc(N2CCN(Cc3ccc4c(c3)OCO4)CC2)nc1 [Piribedil],0.645
2,Fc1cc(-c2cccc3ncc(-c4cnn(C5CCNCC5)c4)nc23)cc(F)c1CN1CCOCC1,2.39
3,CN(C(=O)c1c(O)c2ccccc2n(C)c1=O)c1ccccc1 [Roquinimex],0.76
4,COc1cccc(CCc2ccccc2OCC(CN(C)C)OC(=O)CCC(=O)O)c1 (stereo not given) [Sarpogrelate hydrochloride],0.99
5,Cc1csc(-c2nnc(Nc3ccc(Oc4ncccc4-c4ccnc(N)n4)cc3)c3ccccc23)c1,2.61
6,N=C(N)NC(=O)c1nc(Cl)c(N)nc1N [Amiloride HCl],1.33
7,CCOC(=O)N1c2ccc(C(F)(F)F)cc2[C@@H](N(Cc2cc(C(F)(F)F)cc(C(F)(F)F)c2)C(=O)OC)C[C@H]1CC [Torcetrapib],0.467
8,CC(C)C(=O)Oc1ccc(CO)cc1[C@H](CCN(C(C)C)C(C)C)c1ccccc1 [Fesoterodine Fumarate],1.16
9,CC1(C)S[C@@H]2[C@H](NC(=O)[C@H](N)c3ccccc3)C(=O)N2[C@H]1C(=O)O [Ampicillin sodium],0.55
10,CCCCCOC(=O)Nc1nc(=O)n([C@@H]2O[C@H](C)[C@@H](O)[C@H]2O)cc1F [Capecitabine],0.821
11,CNC(=O)c1ccc2cc([C@@]3(O)CCn4cncc43)ccc2c1 [TAK-700 (Orteronel)],1.1
12,CC1(C)OC[C@@H](COC(=O)CCc2ccc(OC[C@@H](O)CNCCNC(=O)N3CCOCC3)cc2)O1 [Landiolol hydrochloride],0.692
13,CS(=O)(=O)c1ccc(C2=C(c3ccccc3)C(=O)OC2)cc1 [Rofecoxib],0.51
14,C=C1[C@H](CO)[C@@H](O)C[C@@H]1n1cnc2c(=O)[nH]c(N)nc21 [Entecavir],1.35
15,CO[C@H]1C[C@@H]2CC[C@@H](C)[C@@](O)(O2)C(=O)C(=O)N2CCCC[C@H]2C(=O)O[C@H]([C@H](C)C[C@@H]2CC[C@@H](O)[C@H](OC)C2)CC(=O)[C@H](C)/C=C(\C)[C@@H](O)[C@@H](OC)C(=O)[C@H](C)C[C@H](C)/C=C/C=C/C=C/1C [Rapamycin (Sirolimus)],1.86
16,c1ccc2c(c1)CCCC2C1=NCCN1 (stereo not given) [Tetryzoline],0.572
17,Nc1ccc(S(=O)(=O)Nc2cnc3ccccc3n2)cc1 [Sulfaquinoxaline sodium],0.697
18,NC(=O)N1CCC(CC(=O)N2CCC([C@H]3c4ncc(Br)cc4CCc4cc(Cl)cc(Br)c43)CC2)CC1 [Lonafarnib],1.1
19,CNC[C@H](O)c1cccc(O)c1 [Phenylephrine HCl],0.549
20,CCn1cc(C(=O)O)c(=O)c2cc(F)c(N3CCNCC3)nc21 [Enoxacin Sesquihydrate],0.516
